In PubChem BioAssay (Tox21):
“And” between values parts separate entries of the source, which are not always exact repeats. Equal values may be shown once. Records with an inconclusive call do not appear. The source made the active and inactive calls. Unless noted, the call rests on the fitted dose curve; in most records, active means well fitted curve in the direction sought with a large enough effect in the repeat runs; inconclusive means weak or mixed curves; inactive means no such curve, though single readings can be large; an effect the other way counts as inactive or inconclusive.

Key:
[1] = molecular target: Aryl hydrocarbon receptor (Homo sapiens) (UniProt P35869); test: qHTS assay to identify small molecule that activate the aryl hydrocarbon receptor (AhR) signaling pathway (AID 743085); further: nearly all actives have a fitted effect of over 15% in size; further: potency means the concentration at half of the fitted maximal effect;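 on activation: HG2L7.5c1 human HepG2 liver cells with stably integrated DRE-driven firefly reporter; series mostly up to about 70 µM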
Chain of Aryl hydrocarbon receptor (Homo sapiens) (P35869 whole entry, looked up): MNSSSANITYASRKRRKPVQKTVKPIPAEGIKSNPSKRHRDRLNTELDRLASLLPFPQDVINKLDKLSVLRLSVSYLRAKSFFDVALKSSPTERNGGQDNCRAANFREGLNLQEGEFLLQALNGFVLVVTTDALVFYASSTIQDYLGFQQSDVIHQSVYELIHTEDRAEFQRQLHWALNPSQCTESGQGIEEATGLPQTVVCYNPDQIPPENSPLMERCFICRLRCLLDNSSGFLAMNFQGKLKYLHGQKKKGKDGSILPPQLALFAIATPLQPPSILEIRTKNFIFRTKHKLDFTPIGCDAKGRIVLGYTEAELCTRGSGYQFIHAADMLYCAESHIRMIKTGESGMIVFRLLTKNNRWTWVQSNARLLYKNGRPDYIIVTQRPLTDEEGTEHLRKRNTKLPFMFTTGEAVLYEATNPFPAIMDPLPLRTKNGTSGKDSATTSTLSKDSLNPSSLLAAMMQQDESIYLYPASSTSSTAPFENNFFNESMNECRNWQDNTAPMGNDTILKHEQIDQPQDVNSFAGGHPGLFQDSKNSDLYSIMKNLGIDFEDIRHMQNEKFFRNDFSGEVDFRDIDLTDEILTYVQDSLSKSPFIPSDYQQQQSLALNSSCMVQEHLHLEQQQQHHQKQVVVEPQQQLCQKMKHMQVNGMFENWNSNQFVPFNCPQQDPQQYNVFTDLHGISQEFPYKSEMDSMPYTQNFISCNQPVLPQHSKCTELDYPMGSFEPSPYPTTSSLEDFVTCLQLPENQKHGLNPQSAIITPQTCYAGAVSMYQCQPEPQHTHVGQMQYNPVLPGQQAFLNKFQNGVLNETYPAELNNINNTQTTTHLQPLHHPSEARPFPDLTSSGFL
Method in brief: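 A multiplexed format paired cell viability (CellTiter-Fluor fluorescence) with AhR-dependent luciferase output (ONE-Glo luminescence) in the same wells of HepG2 DRE-luc cells after 24 h compound exposure at 37C.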

[2] = qHTS assay for small molecule activators of the heat shock response signaling pathway - cell viability counter screen (AID 743209); further: nearly all actives have a fitted effect of over 50% in size; further: potency means the concentration at half of the fitted maximal effect
Method in brief: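 Counter screen for cytotoxicity in HeLa HSE-bla reporter cells. Treatment was 5 h at 37 C; viability was detected by luminescent ATP assay (CellTiter-Glo) in the same wells as the beta-lactamase read.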

[3] = qHTS assay for small molecule activators of the heat shock response signaling pathway (AID 743210; active means well fitted activation curve with a large enough effect in the signal ratio in the repeat runs, with a control signal flat, not every such curve was filed as active; the % refers to the signal ratio;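 further: HeLa cells with beta-lactamase reporter driven by heat shock elements; series mostly up to about 63 µM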)
Method in brief: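 Quantitative high-throughput format using an engineered HeLa line in which heat shock response elements drive beta-lactamase; after 5 h with compound, cells received a B/G FRET substrate and fluorescence was read.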

[4] = qHTS assay to identify small molecule agonists of the peroxisome proliferator-activated receptor delta (PPARd) signaling pathway - cell viability counter screen (AID 743211); further: nearly all actives have a fitted effect of over 55% in size; further: potency means the concentration at half of the fitted maximal effect
Method in brief: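 Tox21 library compounds, delivered in DMSO, were incubated 17 h with PPARd-bla HEK293H cells; cytotoxicity was taken from CellTiter-Glo luminescence read 30 min after reagent addition.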

[5] = qHTS assay to identify small molecule antagonists of the peroxisome proliferator-activated receptor delta (PPARd) signaling pathway - cell viability counter screen (AID 743213); further: nearly all actives have a fitted effect of over 50% in size; further: potency means the concentration at half of the fitted maximal effect
Method in brief: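 PPARd-bla HEK293H cells were treated with compounds plus agonist L165041 (300 nM final) for 17 h at 37 C. Viability was then read in the same wells by CellTiter-Glo luminescence after 30 min at room temperature.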

[6] = molecular target: Bile acid receptor (Homo sapiens) (UniProt Q96RI1); test: qHTS assay to identify small molecule agonists of the farnesoid-X-receptor (FXR) signaling pathway (AID 743220; active means well fitted activation curve with a large enough effect in the signal ratio in the repeat runs, not every such curve was filed as active; the % refers to the signal ratio; further: potency means the concentration at half of the fitted maximal effect)
Chain of Bile acid receptor (Homo sapiens) (Q96RI1 whole entry, looked up): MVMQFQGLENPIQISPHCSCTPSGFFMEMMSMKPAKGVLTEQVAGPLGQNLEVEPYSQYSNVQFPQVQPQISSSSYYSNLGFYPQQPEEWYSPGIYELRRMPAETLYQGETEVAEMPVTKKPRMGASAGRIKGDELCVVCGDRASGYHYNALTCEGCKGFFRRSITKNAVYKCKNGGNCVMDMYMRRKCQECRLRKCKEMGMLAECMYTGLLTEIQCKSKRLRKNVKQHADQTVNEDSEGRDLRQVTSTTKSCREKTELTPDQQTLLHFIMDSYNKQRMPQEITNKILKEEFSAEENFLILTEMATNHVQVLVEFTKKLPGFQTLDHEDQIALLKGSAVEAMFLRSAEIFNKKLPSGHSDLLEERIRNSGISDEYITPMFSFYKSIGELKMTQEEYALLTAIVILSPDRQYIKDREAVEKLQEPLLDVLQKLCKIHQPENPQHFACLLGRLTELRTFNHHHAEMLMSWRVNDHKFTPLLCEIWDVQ
Method in brief: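 Beta-lactamase reporter under UAS control in GeneBLAzer FXR HEK 293T cells (5000/well) measured with LiveBLAzer FRET substrate after 2 h at room temperature. Compound exposure lasted 16 h at 37C.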

[7] = qHTS assay to identify small molecule antagonists of the farnesoid-X-receptor (FXR) signaling pathway - cell viability counter screen (AID 743221; active means well fitted cell-killing curve with a large enough effect in the repeat runs, not every such curve was filed as active; further: nearly all actives have a fitted effect of over 50% in size; further: potency means the concentration at half of the fitted maximal effect)
Method in brief: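 Cytotoxicity is taken from ATP luminescence (CellTiter-Glo, 30 min, room temperature) in FXR-bla HEK 293T cells previously incubated 16 h at 37 C with compound and chenodeoxycholic acid at 50 uM final.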

[8] = molecular target: Peroxisome proliferator-activated receptor gamma (Homo sapiens) (UniProt P37231); test: qHTS assay to identify small molecule agonists of the peroxisome proliferator-activated receptor gamma (PPARg) signaling pathway (AID 743094; active means well fitted activation curve with a large enough effect in the signal ratio in the repeat runs, not every such curve was filed as active; the % refers to the signal ratio; further: potency means the concentration at half of the fitted maximal effect)
Chain of Peroxisome proliferator-activated receptor gamma (Homo sapiens) (P37231 whole entry, looked up): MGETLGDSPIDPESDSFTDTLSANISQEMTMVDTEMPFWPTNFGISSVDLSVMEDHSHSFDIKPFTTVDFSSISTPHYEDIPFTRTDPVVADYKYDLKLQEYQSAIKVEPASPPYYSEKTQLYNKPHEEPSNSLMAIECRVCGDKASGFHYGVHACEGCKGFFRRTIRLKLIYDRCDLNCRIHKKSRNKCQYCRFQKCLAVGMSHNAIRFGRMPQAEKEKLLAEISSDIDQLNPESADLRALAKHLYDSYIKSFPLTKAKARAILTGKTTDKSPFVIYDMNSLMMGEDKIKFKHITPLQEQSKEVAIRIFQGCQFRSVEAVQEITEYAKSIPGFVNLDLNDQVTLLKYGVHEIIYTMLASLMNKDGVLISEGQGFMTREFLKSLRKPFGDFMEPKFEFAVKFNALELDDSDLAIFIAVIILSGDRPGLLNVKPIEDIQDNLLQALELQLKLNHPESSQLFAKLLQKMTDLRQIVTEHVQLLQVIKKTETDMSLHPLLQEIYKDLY
Method in brief: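 Following 5 h plating at 37C, PPARg-bla HEK293H cells receive compound or DMSO for 17 h; fluorescence intensity is recorded after LiveBLAzer B/G loading for 1 h at room temperature.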

[9] = qHTS assay to identify small molecule antagonists of the peroxisome proliferator-activated receptor gamma (PPARg) signaling pathway - cell viability counter screen (AID 743194); further: nearly all actives have a fitted effect of over 55% in size; further: potency means the concentration at half of the fitted maximal effect
Method in brief: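 Cytotoxicity counter screen in PPARg-bla HEK293H cells, same wells as reporter assay. Compounds plus 50 nM rosiglitazone (final) for 17 h at 37 C, then viability read by CellTiter-Glo luminescence.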

[10] = qHTS assay for small molecule agonists of the antioxidant response element (ARE) signaling pathway - cell viability counter screen (AID 743203; calls by dose curve; further: nearly all actives have a fitted effect of over 55% in size; further: potency means the concentration at half of the fitted maximal effect)
Method in brief: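 Compounds in DMSO were pinned onto ARE-bla HepG2 cells plated 5 hrs earlier at 2,000 cells/well. Sixteen hours later at 37C/5% CO2, CellTiter-Glo was added and luminescence measured after 30 min at room temperature.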

[11] = molecular target: Bile acid receptor (Homo sapiens) (UniProt Q96RI1); test: qHTS assay to identify small molecule antagonists of the farnesoid-X-receptor (FXR) signaling pathway (AID 743217; active means well fitted inhibition curve with a large enough effect in the signal ratio in the repeat runs, not every such curve was filed as active; the % refers to the signal ratio; further: potency means the concentration at half of the fitted maximal effect)
Method in brief: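 In this cell-based antagonist screen, inhibition of CDCA-driven (50 uM final) UAS-beta-lactamase expression in HEK 293T cells was measured by FRET fluorescence following 16 h compound exposure at 37 °C.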

[12] = qHTS assay to identify small molecule agonists of the farnesoid-X-receptor (FXR) signaling pathway - cell viability counter screen (AID 743218); further: nearly all actives have a fitted effect of over 45% in size; further: potency means the concentration at half of the fitted maximal effect
Method in brief: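 After 16 h at 37 C with test compounds, FXR-bla HEK 293T cells were given LiveBLAzer B/G substrate for 2 h at RT and then CellTiter-Glo; luminescence was taken after 30 min.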

[13] = molecular target: Vitamin D3 receptor (Homo sapiens) (UniProt P11473); test: qHTS assay to identify small molecule agonists of the vitamin D receptor (VDR) signaling pathway (AID 743222; calls by dose curve)
Chain of Vitamin D3 receptor (Homo sapiens) (P11473 whole entry, looked up): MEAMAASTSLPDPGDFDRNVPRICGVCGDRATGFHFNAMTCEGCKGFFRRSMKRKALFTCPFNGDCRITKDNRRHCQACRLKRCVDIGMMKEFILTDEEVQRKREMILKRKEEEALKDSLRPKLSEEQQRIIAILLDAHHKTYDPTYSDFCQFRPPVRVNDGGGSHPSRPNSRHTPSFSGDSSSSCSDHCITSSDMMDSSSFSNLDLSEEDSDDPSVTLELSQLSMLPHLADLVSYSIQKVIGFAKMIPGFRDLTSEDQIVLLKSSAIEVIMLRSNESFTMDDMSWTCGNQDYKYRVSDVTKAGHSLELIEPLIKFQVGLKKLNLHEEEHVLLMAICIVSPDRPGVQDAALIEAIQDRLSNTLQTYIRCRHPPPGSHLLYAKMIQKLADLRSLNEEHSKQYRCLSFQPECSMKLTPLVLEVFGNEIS
Method in brief: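 VDR-bla cells were seeded, left 4 h, treated with compounds in DMSO for 16 h, incubated 2 h at RT with B/G FRET substrate, and read for fluorescence.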

[14] = molecular target: Peroxisome proliferator-activated receptor gamma (Homo sapiens) (UniProt P37231); test: qHTS assay to identify small molecule antagonists of the peroxisome proliferator-activated receptor gamma (PPARg) signaling pathway (AID 743191; calls by dose curve; further: nearly all actives have a fitted effect of over 30% in size; further: potency means the concentration at half of the fitted maximal effect; on ratio activity, negative = inhibition: series mostly up to about 63 µM)
Method in brief: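 GeneBLAzer PPARg UAS-bla HEK293H cells, 5 h post-plating, exposed to compounds 17 h at 37C. LiveBLAzer B/G FRET substrate added for 1 h at room temperature; beta-lactamase reporter read by fluorescence intensity.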

[15] = molecular target: Peroxisome proliferator-activated receptor delta (Homo sapiens) (UniProt Q03181); test: qHTS assay to identify small molecule agonists of the peroxisome proliferator-activated receptor delta (PPARd) signaling pathway (AID 743212; calls by dose curve)
Chain of Peroxisome proliferator-activated receptor delta (Homo sapiens) (Q03181 whole entry, looked up): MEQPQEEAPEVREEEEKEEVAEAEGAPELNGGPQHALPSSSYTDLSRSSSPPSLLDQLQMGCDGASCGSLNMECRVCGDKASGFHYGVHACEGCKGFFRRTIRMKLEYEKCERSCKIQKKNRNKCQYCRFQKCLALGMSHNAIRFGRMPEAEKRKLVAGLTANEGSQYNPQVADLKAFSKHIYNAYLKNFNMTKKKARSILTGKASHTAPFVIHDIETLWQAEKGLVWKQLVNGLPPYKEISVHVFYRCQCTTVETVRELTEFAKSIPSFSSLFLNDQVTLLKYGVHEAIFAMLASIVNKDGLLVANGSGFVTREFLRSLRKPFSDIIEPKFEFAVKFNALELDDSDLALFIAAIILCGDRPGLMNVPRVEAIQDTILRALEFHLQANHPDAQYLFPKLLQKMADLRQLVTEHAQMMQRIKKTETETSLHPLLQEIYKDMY
Method in brief: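 Quantitative high-throughput agonist screen in a HEK293H beta-lactamase reporter line under UAS control. Compounds in DMSO, at 37 C. Fluorescence read after 2 h with FRET substrate at room temperature.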

[16] = qHTS assay to identify small molecule that activate the aryl hydrocarbon receptor (AhR) signaling pathway - cell viability counter screen (AID 743086);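 further: HepG2 liver cells carrying the AhR DRE luciferase reporter; series mostly up to about 70 µM; nearly all actives have a fitted effect of over 45% in size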
Method in brief: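 HepG2-AhR-luc (HG2L7.5c1) cells, 4000/well, treated 24 h at 37 C with compound; viability measured as CellTiter-Fluor fluorescence after 30 min in the same wells as the luciferase read.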

[17] = qHTS assay for small molecule agonists of the antioxidant response element (ARE) signaling pathway (AID 743202; active means well fitted activation curve with a large enough effect in the signal ratio in the repeat runs, not every such curve was filed as active; the % refers to the signal ratio)
Method in brief: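 Agonist mode reporter screen: HepG2 cells with ARE-controlled beta-lactamase are incubated with test compounds for 16 h at 37 C, and beta-lactamase activity is measured as fluorescence of cleaved B/G FRET substrate.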

[18] = molecular target: Peroxisome proliferator-activated receptor delta (Homo sapiens) (UniProt Q03181); test: qHTS assay to identify small molecule antagonists of the peroxisome proliferator-activated receptor delta (PPARd) signaling pathway (AID 743215; active means well fitted inhibition curve with a large enough effect in the signal ratio in the repeat runs, not every such curve was filed as active; the % refers to the signal ratio;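 further: cells stimulated with agonist L165041 at 300 nM final during compound exposure; series mostly up to about 62 µM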)
Method in brief: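 With L165041 present at 300 nM final, compounds were incubated 17 h at 37 C on PPARd UAS-bla HEK293H cells. A FRET-based beta-lactamase substrate was then applied for 2 h at room temperature and fluorescence intensity recorded.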

[19] = molecular target: Vitamin D3 receptor (Homo sapiens) (UniProt P11473); test: qHTS assay to identify small molecule antagonists of the vitamin D receptor (VDR) signaling pathway (AID 743223; active means well fitted inhibition curve with a large enough effect in the signal ratio in the repeat runs, not every such curve was filed as active; the % refers to the signal ratio)
Method in brief: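 Quantitative HTS in VDR-bla reporter cells stimulated with 1alpha,25-dihydroxyvitamin D3, 3 nM final. Compound exposure 16 h, 37C, 5% CO2. Read-out: beta-lactamase FRET substrate fluorescence, 2 h RT.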

[20] = qHTS assay to identify small molecule agonists of the vitamin D receptor (VDR) signaling pathway - cell viability counter screen (AID 743224); further: nearly all actives have a fitted effect of over 50% in size; further: potency means the concentration at half of the fitted maximal effect; on activity change, negative = cytotoxicity: series mostly up to about 63 µM
Method in brief: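 Here cell health was gauged by luminescent ATP detection (CellTiter-Glo, 30 min RT) in VDR-bla cells that had been incubated with test compounds for 16 h at 37C and 5% CO2.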
On the % scale 0 is the no-effect control and ±100 the full control effect.

CN1CCC[C@@H]1CCO[C@](C)(c1ccccc1)c1ccc(Cl)cc1
active: Potency [4] 29.8 µM | Potency [5] 26.6 µM | Potency [7] 29.8 µM
inactive: Potency [1] | Potency [2] | Potency [3] | Potency [6]

CN(C)c1ccc(C(=C2C=CC(=[N+](C)C)C=C2)c2ccc(N(C)C)cc2)cc1
inactive: Potency [6] | Potency [13]
active: Potency [1] 2.42 µM | Potency [8] 8.49 µM | Potency [9] 1.94 µM and 1.95 µM and 5.96 µM | Potency [10] 9.64 µM and 10.9 µM and 11.9 µM | Potency [2] 1.73 µM and 4.36 µM and 6.68 µM | Potency [4] 6.88 µM and 7.76 µM and 8.41 µM | Potency [5] 17.3 µM and 17.4 µM and 6.68 µM | Potency [11] 16.8 µM | Potency [12] 10.9 µM and 19.5 µM and 10.6 µM | Potency [7] 21.8 µM and 27.5 µM and 13.3 µM

COc1c(C)c2c(c(O)c1C/C=C(\C)CCC(=O)OCCN1CCOCC1)C(=O)OC2
inactive: Potency [1] | Potency [2] | Potency [15] | Potency [6]
active: Potency [14] 0.473 µM | Potency [11] 1.5 µM

NC[C@H]1O[C@H](O[C@H]2[C@H](O[C@@H]3O[C@H](CO)[C@@H](O)[C@H]3O)C(O)[C@H](N)C[C@@H]2N)[C@H](N)[C@@H](O)[C@@H]1O (stereo partly specified)
inactive: Potency [16] | Potency [8] | ratio activity, negative = inhibition [14] 1.19% [at 13.2 µM] | activity change, negative = cytotoxicity [9] 8.9% [at 13.2 µM] | activation [17] 0.127% [at 8.36 µM] | viability change, negative = cytotoxic [10] -15.3% [at 8.36 µM] | activity change, negative = cytotoxicity [2] 4.74% [at 13.2 µM] | activation [3] 1.22% [at 13.2 µM] | activity change, negative = cytotoxicity [4] 8.47% [at 13.2 µM] | viability change, negative = cytotoxic [5] -6.55% [at 13.7 µM] | viability change, negative = cytotoxic [12] 5.37% [at 13.2 µM] | activity change, negative = cytotoxicity [7] 8.66% [at 13.2 µM]

CC(CO)Oc1ccccc1 (stereo unspecified)
inactive: Potency [16] | Potency [8] | Potency [14] | Potency [9] | Potency [17] | Potency [10] | Potency [2] | Potency [3] | Potency [4] | Potency [15] | Potency [18] | Potency [11] | Potency [12] | Potency [6] | Potency [7] | Potency [19]

Nc1ccc(Oc2ccc(Cl)cc2)cc1
inactive: Potency [1] | Potency [8] | Potency [14] | Potency [9] | Potency [10] | Potency [2] | Potency [3] | Potency [15] | Potency [5] | Potency [18] | Potency [11] | Potency [12] | Potency [6] | Potency [7] | Potency [19]

CC(C)NC[C@@H](O)COc1ccc(CC(N)=O)cc1
inactive: Potency [1] | Potency [8] | Potency [9] | Potency [17] | Potency [2] | Potency [3] | Potency [4] | Potency [5] | Potency [12] | Potency [7] | Potency [19] | Potency [20]

OC12N=C(c3ccccc3)SC1Cc1cc(Cl)ccc12 (stereo unspecified)
inactive: Potency [8] | Potency [9] | Potency [10] | Potency [2] | Potency [15] | Potency [5] | Potency [11] | Potency [12] | Potency [6] | Potency [7] | Potency [13] | Potency [19]
active: Potency [1] 24.3 µM

CCN1C(=O)c2ccccc2C1Nc1ccc(OCCN2CCCCC2)cc1 (stereo unspecified)
inactive: Potency [1] | Potency [8] | Potency [17] | Potency [10] | Potency [2] | Potency [4] | Potency [15] | Potency [11] | Potency [12] | Potency [6] | Potency [7] | Potency [19] | Potency [20]

O=S(=O)(O)c1ccccc1/C=C/c1ccc(-c2ccc(/C=C/c3ccccc3S(=O)(=O)O)cc2)cc1
active: Potency [6] 31.3 µM
inactive: Potency [1] | Potency [9] | Potency [10] | Potency [2] | Potency [4] | Potency [12] | Potency [7] | Potency [20]

CNc1ccc([N+](=O)[O-])cc1
inactive: Potency [8] | Potency [9] | Potency [17] | Potency [5] | Potency [7]
active: Potency [1] 54.6 µM | Potency [2] 12.3 µM | Potency [12] 27.6 µM

O=C(c1ccc(O)c(O)c1)c1ccc(O)cc1O
inactive: Potency [8] | Potency [14] | Potency [9] | Potency [10] | Potency [2] | Potency [5] | Potency [12] | Potency [7] | Potency [20]
active: Potency [1] 5.44 µM

CCOC(=O)c1ccc(C2CCC(NC[C@H](O)COc3ccc(O)c(NS(C)(=O)=O)c3)CC2)cc1 (stereo partly specified)
inactive: Potency [1] | Potency [14] | Potency [2] | Potency [15] | Potency [6]
active: Potency [10] 50.2 µM | Potency [4] 35.9 µM | Potency [12] 35.9 µM | Potency [20] 40.3 µM

O=C1OC2(c3ccc(O)cc3Oc3cc(O)ccc32)c2ccc(N=C=S)cc21
inactive: Potency [1] | Potency [9] | Potency [2] | Potency [4] | Potency [12] | Potency [6] | Potency [7] | Potency [20]

CC(C)=CCC1=C(O)c2ccccc2C(=O)C1=O
inactive: Potency [10] | Potency [2] | Potency [3] | Potency [4] | Potency [15] | Potency [12] | Potency [13] | Potency [19]
active: Potency [1] 54.2 µM | Potency [14] 0.772 µM

Cc1c(C)c([N+](=O)[O-])c(C(C)(C)C)c([N+](=O)[O-])c1C
inactive: Potency [1] | Potency [8] | Potency [17] | Potency [10] | Potency [2] | Potency [3] | Potency [15] | Potency [5] | Potency [18] | Potency [12] | Potency [7]
